{
  "source": "PubChem BioAssay AID686979",
  "about": "(National Center for Advancing Translational Sciences (NCATS), 2013)",
  "note": "Among all 420,000 compounds or so, about 50,000 (12%) were called active. Another 26% or so got no clear call; they are omitted. For the sample, actives were picked, then their nearest neighbours and some compounds at random. A number with no mark means an inactive call. Calls come from the whole dose curve; as a rule, active = well fitted inhibition curve with a large enough effect; inconclusive = small, poorly fitted or top-dose-only effect; inactive = flat fitted curve, though single readings scatter. % is set by controls: 0 for no effect and ±100 for the full control effect; potency is the fitted concentration of half-maximal effect.",
  "data": [
    {"test": "qHTS for Inhibitors of human tyrosyl-DNA phosphodiesterase 1 (TDP1): qHTS in cells in presence of CPT; note: nearly all actives have a fitted effect of over 55% in size", "conditions": "chicken DT40 Tdp1-/-;hTDP1 cells + 20 nM CPT, ATP luminescence, 48 h; series mostly up to 46.2 µM; activity change, negative = growth inhibition: at the top concentration", "outline": "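Chicken DT40 Tdp1-/- cells stably complemented with human TDP1 were seeded at 400 cells/well in medium containing 20 nM camptothecin, exposed to pin-transferred compounds, and grown at 37 °C for at least 48 hr. Viability was read as ATP luminescence.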", "units": {"activity change, negative = growth inhibition": "%"}, "values": [
      {"compound": "CC(C)N1C(=O)c2ccccc2NC(=O)C1C(=O)NCc1cccs1", "note": "(stereo unspecified)", "activity change, negative = growth inhibition": -29.6},
      {"compound": "Cc1cc(C)nc(SC(C)C(=O)N/N=C/c2cccs2)n1", "note": "(stereo unspecified)", "activity change, negative = growth inhibition": -29.3},
      {"compound": "CCNC(=S)NNC(=O)C1CCN(Cc2ccccc2)CC1", "activity change, negative = growth inhibition": -0.188},
      {"compound": "COc1cccc2[nH]c(C(=O)NCCc3ccccc3)cc12", "activity change, negative = growth inhibition": -1.97},
      {"compound": "Cn1c(=O)c2c(nc(N3CCOCC3)n2CCNC2=NCCC2)n(C)c1=O", "activity change, negative = growth inhibition": -6.91},
      {"compound": "O=C(C1=C[C@H](c2ccc(C(F)(F)F)cc2)C[C@H](OCc2ccc(CO)cc2)O1)N1CCN(Cc2ccccc2)CC1", "Potency": "23.1 µM (active)"},
      {"compound": "CCCC(=O)N1CCN(c2nc3c(OC)ccc(C)c3s2)CC1", "activity change, negative = growth inhibition": -28.7},
      {"compound": "CCN(CC(=O)Nc1ccc2c(c1)OCCO2)Cc1cc(=O)oc2cc(C)c(C)cc12", "activity change, negative = growth inhibition": -11.4},
      {"compound": "COCCCNC(=O)Cn1cc(/C=C(\\C#N)C(=O)N2CCN(c3ccccc3)CC2)c2ccccc21", "activity change, negative = growth inhibition": 3.39},
      {"compound": "COc1ccc(C2=NN(C(=O)c3ccccc3C(=O)O)C(c3ccccc3O)C2)cc1", "note": "(stereo unspecified)", "activity change, negative = growth inhibition": 17},
      {"compound": "O=C(CN(C(=O)c1csnn1)c1cccc(Cl)c1)NC1CCCC1", "activity change, negative = growth inhibition": -0.246},
      {"compound": "Cc1ccc(N2C(=O)C(CC(=O)Nc3cccc(F)c3)N(CCc3ccncc3)C2=O)cc1", "note": "(stereo unspecified)", "activity change, negative = growth inhibition": -13.6},
      {"compound": "Cc1nc2sc3c(c2c(=O)n1NC(=O)CCl)CCCC3", "activity change, negative = growth inhibition": 17.3},
      {"compound": "NS(=O)(=O)c1ccc(CCNC(=O)CN2C(=O)c3ccccc3S2(=O)=O)cc1", "activity change, negative = growth inhibition": -9.69},
      {"compound": "Cc1c(S(=O)(=O)NCc2ccccc2)c(=O)n(C)c(=O)n1C", "activity change, negative = growth inhibition": 15.1},
      {"compound": "CC(C)(CCl)C(=O)Nc1ccc(Sc2ccc(F)cc2)cc1", "Potency": "5.8 µM (active)"},
      {"compound": "CC(=O)c1cccc(NC(=O)N2CCCC2C(=O)NCCc2ccccc2)c1", "note": "(stereo unspecified)", "activity change, negative = growth inhibition": -21},
      {"compound": "COc1cc(OC)cc(C(=O)Nc2cc3nn(-c4ccccc4)nc3cc2Cl)c1", "Potency": "11.6 µM (active)"},
      {"compound": "COC(=O)C1=C(C)NC(=S)NC1c1ccc(OCC(=O)N2CC(C)OC(C)C2)c(OC)c1", "note": "(stereo unspecified)", "activity change, negative = growth inhibition": -17.4},
      {"compound": "CCCCNC1(C#N)CCN(Cc2ccccc2)CC1", "activity change, negative = growth inhibition": -6.58},
      {"compound": "COCCN1CCN(C(=O)c2sc3ncnc(NCC4CCCO4)c3c2C)CC1", "note": "(stereo unspecified)", "activity change, negative = growth inhibition": 6.09},
      {"compound": "N#C/C(=C\\N1CCOCC1)S(=O)(=O)c1ccc(Cl)cc1", "activity change, negative = growth inhibition": -4.67},
      {"compound": "CC(C)CC1(C(=O)NCc2ccccn2)C=CCN1C(=O)c1ccccc1", "note": "(stereo unspecified)", "activity change, negative = growth inhibition": 3.78},
      {"compound": "CCOC(=O)N1CCN(C(=O)c2ccccc2N(Cc2ccccc2)S(=O)(=O)c2ccc(OC)cc2)CC1", "Potency": "2.91 µM (active)"},
      {"compound": "COc1ccc(NS(=O)(=O)c2ccc(Oc3c(C#N)cccc3C#N)cc2)cc1", "Potency": "10.3 µM (active)"},
      {"compound": "CC(=O)C1=C(C)NC(=O)NC1c1cc(Br)ccc1OCC#N", "note": "(stereo unspecified)", "activity change, negative = growth inhibition": -0.357},
      {"compound": "COc1ccc(Cl)cc1NC(=O)c1oc(C)nc1C", "activity change, negative = growth inhibition": -6.17},
      {"compound": "OCC1(CCOc2ccccc2)CCN(Cc2cn[nH]c2-c2ccccc2)CC1", "activity change, negative = growth inhibition": -27.5},
      {"compound": "Cc1ccc(C2=Nc3c(ccc4ccccc34)C(c3ccncc3)=NN2)cc1", "Potency": "18.4 µM (active)"},
      {"compound": "COc1ccc(CN2CCc3nc(Nc4ccccc4)ncc3C2)c(OC)c1OC", "Potency": "16.4 µM (active)"},
      {"compound": "O=C(COC(=O)c1ccccn1)NNC(=O)c1ccc([N+](=O)[O-])cc1", "activity change, negative = growth inhibition": 6.48},
      {"compound": "O=C(CSc1nnc(CNC(=O)c2ccc(F)cc2)o1)Nc1ccc2c(c1)OCO2", "activity change, negative = growth inhibition": -15.9},
      {"compound": "Oc1ccccc1/C=N/n1c(-c2cccs2)n[nH]c1=S", "activity change, negative = growth inhibition": -9.02},
      {"compound": "COc1ccc(S(=O)(=O)Nc2ccc3c(c2)OCO3)cc1Cl", "activity change, negative = growth inhibition": -21.9},
      {"compound": "CCOc1ccc(OCc2cccc(C(=O)N(CC)CC)c2)cc1", "Potency": "20.6 µM (active)"},
      {"compound": "CCc1ccccc1N1C(=O)C2C3CC(=O)C(c4ccccc43)C2C1=O", "note": "(stereo unspecified)", "activity change, negative = growth inhibition": 0.543},
      {"compound": "CC(=O)c1cccc(-n2nnnc2SCC(=O)NNC(=O)C2CCCCC2)c1", "activity change, negative = growth inhibition": 7.58},
      {"compound": "CC(=O)Nc1ccc(NC(=O)c2sc3nc4c(c(-c5ccc(C)cc5)c3c2N)CCC4)cc1", "activity change, negative = growth inhibition": -1.29},
      {"compound": "Cc1nc2cc(C(F)(F)F)ccc2n1CCNc1nc(-c2cc(Cl)c(N)c(Cl)c2)cs1", "Potency": "23.1 µM (active)"},
      {"compound": "CC(C)N(C)C(=O)CCc1nnc(CCc2c[nH]c3ccccc23)o1", "activity change, negative = growth inhibition": -6.4},
      {"compound": "C=CCSc1nnc(NC(=O)c2ccc(NC(C)=O)cc2)s1", "activity change, negative = growth inhibition": -16.9},
      {"compound": "Cc1ccc2nc(NC(=O)C3CCN(S(=O)(=O)c4ccc5c(c4)oc(=O)n5C)CC3)sc2c1", "Potency": "5.8 µM (active)"},
      {"compound": "O=C(OCC(=O)N1CCCC1)c1ccc(Cl)nc1", "activity change, negative = growth inhibition": -5.05},
      {"compound": "CCN(CC)CCn1cnc2c1c(=O)n(CCOC(=O)c1cc(OC)c(OC)c(OC)c1)c(=O)n2C", "activity change, negative = growth inhibition": 3.53},
      {"compound": "O=C(COC(=O)c1cccs1)Nc1ccccc1Cl", "activity change, negative = growth inhibition": 8.81},
      {"compound": "O=C(OCC(=O)N1CCCCCC1)c1ccc(Br)c(S(=O)(=O)N2CCOCC2)c1", "activity change, negative = growth inhibition": -9.49},
      {"compound": "CC(C)CNS(=O)(=O)c1ccc(C(=O)Nc2ccc3c(c2)OCO3)cc1", "activity change, negative = growth inhibition": 9.38},
      {"compound": "Cc1cc(Br)ccc1NC(=O)c1cnc(N2CCN(c3ccccn3)CC2)c2ccccc12", "Potency": "14.6 µM (active)"},
      {"compound": "O=C(NCCS(=O)(=O)N1CCN(c2ccc(F)cc2)CC1)c1ccccc1Br", "activity change, negative = growth inhibition": -15},
      {"compound": "COc1cccc(C(=O)OCC(=O)c2[nH]c(C)c(C(C)=O)c2C)c1", "activity change, negative = growth inhibition": -19.6},
      {"compound": "COc1ccc(CCNC(=O)C2CCN(c3nn4c(=O)cc(C)nc4s3)CC2)cc1OC", "activity change, negative = growth inhibition": 2.71}
    ]}
  ]
}
